Measurements published in PubChem BioAssay.
“And” between values parts separate entries of the source, which are not always exact repeats. Equal values may be shown once. Some structures have more than one record in an assay (separate samples or runs), and their calls can disagree. The source made the active and inactive calls.

Assays:
[1] = test system: PRMT1 (protein arginine N-methyltransferase 1); assay: small molecules binding arginine methyltransferase PRMT1 – biochemical, small-molecule microarray, 635 nm fluorescence, primary screen (AID 1088); conditions: higher = more signal;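 further: binding of Prmt1 protein to compounds spotted on small-molecule microarray slides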
[2] = growth effects on S. cerevisiae YJM789 – YJM789 clinical isolate, OD600, 24 h, basal, primary screen (AID 1089); conditions: higher = more signal, called active from +8 up or from −8 down;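 further: growth of clinical yeast isolate S. cerevisiae YJM 789 seeded 1000 cells per well; test concentration not given here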
[3] = S. pombe growth modifiers, basal conditions – strain 972, OD600, 24 h, no modulator, primary screen (AID 1090);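 further: basal condition with compound alone and no growth modifier present; test concentration not given here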; conditions: S. pombe 972 growth, higher = more signal, called active from +8 up or from −8 down
[4] = budding yeast growth modifiers under rapamycin – strain BY4716, OD600, 96 h, primary screen (AID 1091); further: test concentration not given here; conditions: S. cerevisiae BY4716 + rapamycin, higher = more signal, called active from +8 up or from −8 down
[5] = target: Torsin-1A-interacting protein 2 (Homo sapiens) (UniProt Q8NFQ8); assay: small molecules binding lysate-expressed LULL1 – cell lysate, human LULL1 lysate, 635/667 nm fluorescence, primary screen (AID 1092); conditions: small-molecule microarray, hLULL1 lysate binding, 635 nm fluorescence; higher = more signal;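 further: probe is lysate of COS7 cells overexpressing human LULL1; score merges per-feature 667 nm fluorescence with signal-to-noise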
[6] = optical density change of DRC41 E. coli – strain DRC41, OD650, 24 h, E. coli filamentation project, primary screen (AID 1093);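 further: MC1000 strain lacking acrAB efflux and sulA so SOS filamentation is blocked; test concentration not given here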; conditions: E. coli DRC41 growth, higher = more signal, called active from +8 up or from −8 down
[7] = probe aLefty2 binding to arrayed compounds – biochemical, biotinylated probe, 635/667 nm fluorescence, primary screen (AID 1094); conditions: small-molecule microarray, higher = more signal;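 further: score merges spot fluorescence near 667 nm with spot signal-to-noise ratio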
[8] = test system: Noggin (protein binding on small-molecule microarray); assay: small molecules binding Noggin protein – biochemical, 635/667 nm fluorescence, primary screen (AID 1095); conditions: 635 nm fluorescence, higher = more signal;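 further: score merges 667 nm feature fluorescence with signal to noise over triplicate slides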
[9] = target: Neurogenic locus notch homolog protein 3 (Homo sapiens) (UniProt Q9UM47); assay: small molecules binding NOTCH3 protein – biochemical, 635/667 nm fluorescence, primary screen (AID 1096); conditions: small-molecule microarray, 635 nm fluorescence, higher = more signal
[10] = probe aEGFR binding to arrayed compounds – biochemical, biotinylated probe, 635/667 nm fluorescence, primary screen (AID 1097); conditions: small-molecule microarray, higher = more signal;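 further: probe is a biotinylated anti-EGFR antibody binding compounds printed on slides; score combines fluorescence near 667 nm and signal to noise of each spot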
[11] = test system: Plasmodium falciparum Sir2 (PF13_0152, Sir2A); assay: Plasmodium falciparum Sir2A binding compounds – biochemical, small-molecule microarray, 635 nm fluorescence, primary screen (AID 1098); conditions: fluorescence 635 nm, higher = more signal;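 further: score merges spot fluorescence intensity with its signal-to-noise ratio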
[12] = probe aDKK1 binding to arrayed compounds – biochemical, biotinylated probe, 635/667 nm fluorescence, primary screen (AID 1099); conditions: small-molecule microarray, higher = more signal;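 further: score merges 667nm spot fluorescence with signal to noise across triplicate slides; reference of the scale not given here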
[13] = probe aCHRDL2 binding to arrayed compounds – biochemical, biotinylated probe, 635/667 nm fluorescence, primary screen (AID 1100); conditions: small-molecule microarray, higher = more signal
[14] = change in splice reporter luminescence, either direction, cell-based, HEK293, spliceosome inhibition project, primary screen (AID 1101); conditions: HEK293 splicing luciferase reporter, 24 h, higher = more signal, called active from +8 up or from −8 down;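 further: HEK293 cells carrying a splicing-competent luciferase reporter gene; test concentration not given here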
[15] = target: Fibroblast growth factor 10 (Homo sapiens) (UniProt O15520); assay: compounds binding fibroblast growth factor 10 – biochemical, small-molecule microarray, 635 nm fluorescence, primary screen (AID 1102); conditions: FGF10 binding, fluorescence 635 nm, higher = more signal
[16] = test system: glycogen synthase kinase-3 (GSK3A per assay name; protocol says GSK3B); assay: compounds binding glycogen synthase kinase-3 – biochemical, small-molecule microarray, 635 nm fluorescence, GSK3A, primary screen (AID 1103); conditions: fluorescence 635 nm, higher = more signal; further: the record names both GSK3A and GSK3B
[17] = target: Epidermal growth factor receptor (Homo sapiens) (UniProt P00533); assay: compounds binding epidermal growth factor receptor – biochemical, small-molecule microarray, 635 nm fluorescence, primary screen (AID 1104); conditions: EGFR binding, higher = more signal;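 further: score merges 667 nm emission intensity with spot signal to noise over triplicate slides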
[18] = target: Follistatin-related protein 3 (Homo sapiens) (UniProt O95633); assay: compounds binding follistatin-related protein 3 – biochemical, small-molecule microarray, 635 nm fluorescence, primary screen (AID 1105); conditions: FSTL3 binding, higher = more signal;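 further: score merges emission near 667 nm and signal to noise per printed spot across three slides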
[19] = target: Dickkopf-related protein 1 (Homo sapiens) (UniProt O94907); assay: small molecules binding DKK1 protein – biochemical, small-molecule microarray, 635 nm fluorescence scan, primary screen (AID 1106); conditions: higher = more signal;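 further: score merges emission near 667 nm with signal to noise over three replicate slides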
[20] = test system: Inhibin beta A chain (activin A); assay: small molecules binding activin A – biochemical, small-molecule microarray, 635 nm fluorescence scan, primary screen (AID 1107); conditions: INHBA, higher = more signal;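 further: mouse activin A protein probed at 4.33 µg/mL on printed slides; score merges bound-protein fluorescence near 667 nm with spot signal-to-noise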

Torsin-1A-interacting protein 2 (Homo sapiens), sequence (Q8NFQ8 whole entry, looked up): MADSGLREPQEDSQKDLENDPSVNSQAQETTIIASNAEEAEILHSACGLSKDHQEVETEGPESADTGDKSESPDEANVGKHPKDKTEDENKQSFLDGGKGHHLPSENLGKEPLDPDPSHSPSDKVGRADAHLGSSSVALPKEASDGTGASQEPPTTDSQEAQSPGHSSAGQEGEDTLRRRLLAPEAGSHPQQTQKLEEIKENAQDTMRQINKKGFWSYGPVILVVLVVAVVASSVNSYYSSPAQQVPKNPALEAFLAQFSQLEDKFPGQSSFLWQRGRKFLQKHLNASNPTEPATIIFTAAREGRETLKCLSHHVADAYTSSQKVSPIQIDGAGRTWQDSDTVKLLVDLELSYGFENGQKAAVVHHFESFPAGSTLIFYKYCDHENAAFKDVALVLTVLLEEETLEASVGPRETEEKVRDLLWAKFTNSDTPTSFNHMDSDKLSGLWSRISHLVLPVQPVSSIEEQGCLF
Epidermal growth factor receptor (Homo sapiens), sequence (P00533 whole entry, looked up): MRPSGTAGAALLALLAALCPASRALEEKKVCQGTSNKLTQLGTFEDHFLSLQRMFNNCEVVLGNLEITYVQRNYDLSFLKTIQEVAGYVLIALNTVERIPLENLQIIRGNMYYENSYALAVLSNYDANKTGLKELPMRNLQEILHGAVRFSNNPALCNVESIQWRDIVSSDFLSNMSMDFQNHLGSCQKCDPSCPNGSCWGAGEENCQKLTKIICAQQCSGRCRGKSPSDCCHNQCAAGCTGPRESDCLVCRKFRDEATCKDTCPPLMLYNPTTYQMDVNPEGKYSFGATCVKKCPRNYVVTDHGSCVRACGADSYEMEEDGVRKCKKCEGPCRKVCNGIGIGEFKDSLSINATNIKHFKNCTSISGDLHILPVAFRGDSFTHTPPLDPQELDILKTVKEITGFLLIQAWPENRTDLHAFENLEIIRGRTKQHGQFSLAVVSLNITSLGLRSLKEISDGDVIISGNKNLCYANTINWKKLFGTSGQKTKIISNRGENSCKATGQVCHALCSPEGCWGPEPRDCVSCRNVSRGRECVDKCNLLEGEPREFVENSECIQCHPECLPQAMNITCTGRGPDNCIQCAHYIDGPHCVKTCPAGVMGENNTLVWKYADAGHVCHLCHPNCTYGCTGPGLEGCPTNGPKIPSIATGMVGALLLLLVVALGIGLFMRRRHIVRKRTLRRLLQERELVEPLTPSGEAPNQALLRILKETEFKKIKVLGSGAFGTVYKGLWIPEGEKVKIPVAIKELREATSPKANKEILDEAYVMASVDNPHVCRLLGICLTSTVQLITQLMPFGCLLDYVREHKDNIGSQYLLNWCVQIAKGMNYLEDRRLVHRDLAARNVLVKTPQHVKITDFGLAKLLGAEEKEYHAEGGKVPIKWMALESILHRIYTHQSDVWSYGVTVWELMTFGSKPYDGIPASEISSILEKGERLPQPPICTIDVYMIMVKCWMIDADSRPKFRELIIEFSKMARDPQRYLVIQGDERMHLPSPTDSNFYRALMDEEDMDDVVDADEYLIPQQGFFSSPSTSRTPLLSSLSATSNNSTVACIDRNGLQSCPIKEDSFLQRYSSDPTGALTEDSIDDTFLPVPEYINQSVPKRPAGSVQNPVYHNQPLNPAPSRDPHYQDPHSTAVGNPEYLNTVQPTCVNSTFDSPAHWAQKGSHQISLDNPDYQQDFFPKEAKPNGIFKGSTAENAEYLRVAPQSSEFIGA
Follistatin-related protein 3 (Homo sapiens), sequence (O95633 whole entry, looked up): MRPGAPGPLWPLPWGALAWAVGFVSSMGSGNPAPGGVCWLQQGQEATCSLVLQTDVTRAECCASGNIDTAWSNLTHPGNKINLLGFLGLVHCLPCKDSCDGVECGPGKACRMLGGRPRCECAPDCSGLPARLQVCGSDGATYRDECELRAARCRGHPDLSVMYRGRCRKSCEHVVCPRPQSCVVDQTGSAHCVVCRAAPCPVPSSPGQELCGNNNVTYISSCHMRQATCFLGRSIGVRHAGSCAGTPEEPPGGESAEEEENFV
Neurogenic locus notch homolog protein 3 (Homo sapiens), sequence (Q9UM47 whole entry, looked up): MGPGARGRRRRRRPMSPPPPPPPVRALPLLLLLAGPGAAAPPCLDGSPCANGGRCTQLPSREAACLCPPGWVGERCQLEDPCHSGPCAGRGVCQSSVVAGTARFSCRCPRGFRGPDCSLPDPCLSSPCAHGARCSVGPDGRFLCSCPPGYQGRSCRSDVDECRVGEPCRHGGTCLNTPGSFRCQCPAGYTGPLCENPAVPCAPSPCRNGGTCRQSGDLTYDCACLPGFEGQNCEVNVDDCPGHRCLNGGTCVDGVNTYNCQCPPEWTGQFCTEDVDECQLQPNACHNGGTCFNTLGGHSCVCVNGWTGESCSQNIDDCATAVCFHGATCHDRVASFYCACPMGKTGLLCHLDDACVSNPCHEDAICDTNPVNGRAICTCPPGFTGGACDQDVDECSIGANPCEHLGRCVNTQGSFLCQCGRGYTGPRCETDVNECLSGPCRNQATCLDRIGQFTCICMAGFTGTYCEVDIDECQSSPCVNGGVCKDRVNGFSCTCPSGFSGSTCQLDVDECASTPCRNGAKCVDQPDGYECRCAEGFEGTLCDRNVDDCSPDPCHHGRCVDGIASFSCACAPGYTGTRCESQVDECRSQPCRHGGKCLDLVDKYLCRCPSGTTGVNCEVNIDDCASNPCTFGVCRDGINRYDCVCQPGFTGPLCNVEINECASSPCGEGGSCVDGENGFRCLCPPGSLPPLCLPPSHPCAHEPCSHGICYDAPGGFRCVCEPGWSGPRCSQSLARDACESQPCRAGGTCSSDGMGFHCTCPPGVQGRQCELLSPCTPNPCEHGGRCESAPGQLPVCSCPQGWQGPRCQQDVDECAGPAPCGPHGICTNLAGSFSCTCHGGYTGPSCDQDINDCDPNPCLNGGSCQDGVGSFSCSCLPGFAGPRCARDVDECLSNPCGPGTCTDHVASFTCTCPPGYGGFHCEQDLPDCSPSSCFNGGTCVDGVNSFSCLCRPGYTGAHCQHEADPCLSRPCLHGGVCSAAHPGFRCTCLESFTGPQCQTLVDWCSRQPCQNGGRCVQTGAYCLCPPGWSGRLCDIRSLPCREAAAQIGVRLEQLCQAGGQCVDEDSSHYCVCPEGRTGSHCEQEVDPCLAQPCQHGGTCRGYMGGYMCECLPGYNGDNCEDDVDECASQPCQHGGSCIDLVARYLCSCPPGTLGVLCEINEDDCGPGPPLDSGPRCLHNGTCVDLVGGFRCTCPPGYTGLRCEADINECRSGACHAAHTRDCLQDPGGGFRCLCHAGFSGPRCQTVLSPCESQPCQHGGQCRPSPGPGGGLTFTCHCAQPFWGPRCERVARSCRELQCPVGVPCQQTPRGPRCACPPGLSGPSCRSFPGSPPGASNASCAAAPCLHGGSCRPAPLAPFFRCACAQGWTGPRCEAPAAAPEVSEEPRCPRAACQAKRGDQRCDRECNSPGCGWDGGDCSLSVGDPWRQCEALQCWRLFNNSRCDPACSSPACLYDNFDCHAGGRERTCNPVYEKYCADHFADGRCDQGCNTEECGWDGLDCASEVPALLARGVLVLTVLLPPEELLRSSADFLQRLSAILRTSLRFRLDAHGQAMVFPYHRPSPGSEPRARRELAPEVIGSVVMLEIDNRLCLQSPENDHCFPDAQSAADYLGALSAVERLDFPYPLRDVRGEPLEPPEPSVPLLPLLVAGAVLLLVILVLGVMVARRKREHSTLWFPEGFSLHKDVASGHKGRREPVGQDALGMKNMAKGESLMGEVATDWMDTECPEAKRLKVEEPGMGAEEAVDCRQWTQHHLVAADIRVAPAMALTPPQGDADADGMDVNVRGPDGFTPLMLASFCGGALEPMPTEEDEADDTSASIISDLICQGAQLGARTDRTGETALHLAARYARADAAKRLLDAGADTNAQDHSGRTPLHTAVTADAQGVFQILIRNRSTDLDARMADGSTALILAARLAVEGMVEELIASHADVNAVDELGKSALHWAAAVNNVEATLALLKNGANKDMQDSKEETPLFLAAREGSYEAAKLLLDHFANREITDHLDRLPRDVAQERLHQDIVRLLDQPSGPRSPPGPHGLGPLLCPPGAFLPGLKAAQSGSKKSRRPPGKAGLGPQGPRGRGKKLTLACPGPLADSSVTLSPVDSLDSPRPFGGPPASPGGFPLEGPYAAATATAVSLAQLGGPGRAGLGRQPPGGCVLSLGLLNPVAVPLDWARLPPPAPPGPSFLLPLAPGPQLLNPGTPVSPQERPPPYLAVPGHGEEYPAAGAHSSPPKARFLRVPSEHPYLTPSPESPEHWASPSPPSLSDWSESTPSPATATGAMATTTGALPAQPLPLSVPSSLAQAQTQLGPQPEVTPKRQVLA
Fibroblast growth factor 10 (Homo sapiens), sequence (O15520 whole entry, looked up): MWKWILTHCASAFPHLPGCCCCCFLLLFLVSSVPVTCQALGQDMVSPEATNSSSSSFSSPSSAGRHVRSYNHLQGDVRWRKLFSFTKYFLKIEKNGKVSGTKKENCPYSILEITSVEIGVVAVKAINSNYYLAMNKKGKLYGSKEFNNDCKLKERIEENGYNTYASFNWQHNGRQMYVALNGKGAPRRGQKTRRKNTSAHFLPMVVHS
Dickkopf-related protein 1 (Homo sapiens), sequence (O94907 whole entry, looked up): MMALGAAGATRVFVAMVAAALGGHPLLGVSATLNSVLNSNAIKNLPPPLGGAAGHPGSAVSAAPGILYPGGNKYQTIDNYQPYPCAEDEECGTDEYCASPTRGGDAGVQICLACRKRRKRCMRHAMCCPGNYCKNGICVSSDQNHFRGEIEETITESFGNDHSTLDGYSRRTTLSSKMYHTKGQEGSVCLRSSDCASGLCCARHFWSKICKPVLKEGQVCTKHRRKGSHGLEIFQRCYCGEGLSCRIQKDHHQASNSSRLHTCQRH

Row | Compound | composite z-score [1] | z-score [2] | z-score [3] | z-score [4] | composite z-score [5] | z-score [6] | composite z-score [7] | composite z-score [8] | composite z-score [9] | composite z-score [10] | composite z-score [11] | composite z-score [12] | composite z-score [13] | z-score [14] | composite z-score [15] | composite z-score [16] | composite z-score [17] | composite z-score [18] | composite z-score [19] | composite z-score [20]
1 | COC(=O)C1=C(C)N(Cc2ccccc2)C2=C3C(=O)N(C)C(=O)[C@@H]3[C@@](O)(C(=O)OC)C(=O)N2[C@@H]1c1ccccc1 | 0.471 and 0.0202 | 0.0264 (inactive) and -1.64 (inactive) | -0.774 (inactive) and -1.87 (inactive) | -0.807 (inactive) and -0.913 (inactive) | 0.0055 and 0.222 | 0.858 (inactive) and -0.0481 (inactive) | 0.0494 and -0.184 | 0.34 and 0.538 | 0.182 and 0.361 | -0.138 and 0.131 | -0.0387 and 0.0245 | 0.0287 and -0.103 | -0.282 and -0.486 | -0.18 (inactive) and -0.675 (inactive) | 0.786 and 0.387 | 0.0745 and 0.608 | 0.533 and 0.834 | 0.285 and 0.502 | 0.103 and 0.211 | 0.476 and 0.292
2 | CN1C(=O)C2CC=C([C@H]3Oc4ccccc4S(=O)(=O)N4CCC[C@@H]34)CC2C1=O (stereo not given in full) | -0.525 and -1.12 | -0.243 (inactive) and 0.235 (inactive) | 0.0646 (inactive) and 0.0942 (inactive) | 0.579 (inactive) and 0.0211 (inactive) | -0.781 and -0.674 | 0.108 (inactive) and -0.089 (inactive) | -0.163 and -0.0719 | -0.487 and 0.281 | -0.977 and -1.16 | -0.199 and -0.165 | 0.149 and 0.302 | -0.226 and -0.273 | -0.344 and -0.424 | 0.776 (inactive) and 0.117 (inactive) | -0.575 and -0.066 | -0.913 and -0.794 | -0.297 and -0.148 | -0.837 and -0.641 | 0.0379 and 0.305 | 0.315 and 0.808
3 | COC(=O)C1=C(C)N(Cc2ccccc2)C2=C3C(=O)N(c4ccccc4)C(=O)[C@@H]3[C@@](O)(C(=O)OC)C(=O)N2[C@@H]1c1ccccc1 | 0.345 and 1.13 | 0.286 (inactive) and -1.22 (inactive) | -1.52 (inactive) and -2.29 (inactive) | -1.18 (inactive) and -1.1 (inactive) | 0.806 and 1.46 | 0.117 (inactive) and 1.24 (inactive) | -0.0736 and -0.0453 | 0.608 and 0.455 | 0.54 and 1.04 | -0.0125 and -0.0534 | -0.0191 and 0.501 | -0.0254 and -0.186 | -0.914 and -0.616 | 0.0988 (inactive) and -2.38 (inactive) | 1.17 and 0.553 | 0.387 and 0.542 | 0.566 and 0.369 | 0.802 and 0.527 | 0.603 and 0.58 | -0.042 and -0.581
4 | Cc1ccc(S(=O)(=O)OC[C@@H]2CN3[C@@H](CC[C@@H](C)[C@@H]3c3ccc(Br)cc3)C(=O)O2)cc1 | 0.353 and 1.4 | -0.464 (inactive) and 0.544 (inactive) | -0.252 (inactive) and 0.102 (inactive) | -0.182 (inactive) and 0.777 (inactive) | 0.454 and 0.845 | 0.199 (inactive) and -0.206 (inactive) | -0.0389 and -0.205 | 0.0884 and 0.47 | -0.0776 and 0.686 | 0.0519 and -0.0671 | 0.257 and 0.321 | 0.151 and 0.128 | -0.234 and -0.289 | 0.479 (inactive) and 0.402 (inactive) | 0.0993 and 0.625 | 0.0442 and 0.372 | 0.352 and 0.49 | 0.0546 and 0.262 | 0.235 and 0.46 | 0.758 and 0.354
5 | CCOC(=O)[C@@H]1CC=C2CC1C(=O)N1CCC[C@@H]1[C@H]2O[Si](C)(C)C(C)(C)C (stereo not given in full) | -0.884 and -1.29 | -0.541 (inactive) and -2.68 (inactive) | -1.43 (inactive) and -19.5 (active) | 0.119 (inactive) and -1.52 (inactive) | -0.664 and -0.302 | -0.988 (inactive) and -0.253 (inactive) | -0.0807 and -0.347 | -0.462 and -0.414 | -0.529 and -2.04 | -0.218 and -0.273 | -0.632 and -0.617 | -0.0776 and -0.228 | -0.0464 and -0.898 | 0.474 (inactive) and 0.337 (inactive) | -0.182 and -1.24 | -0.0945 and -1.32 | -0.762 and -0.649 | -0.552 and -0.744 | 0.055 and -0.0246 | 0.401 and 0.933
6 | C=CCN(C(=O)C(c1cccs1)N(CCOCCO)C(=O)/C=C\C(=O)O)C(C)(C)C (stereo not given) | -1.16 and -0.597 | 0.592 (inactive) and 0.385 (inactive) | -1.35 (inactive) and -0.863 (inactive) | 0.103 (inactive) and 0.0577 (inactive) | -2.06 and 0.15 | 1.41 (inactive) and 0.711 (inactive) | -0.0674 and -0.167 | -1.85 and -2.31 | -1.9 and -0.936 | -0.277 and -0.339 | -1.45 and 1.17 | -0.214 and -0.188 | 0.336 and 0.718 | -0.0364 (inactive) and 0.0433 (inactive) | -1.34 and -1.24 | -1.46 and -0.651 | -1.21 and -0.944 | -1.64 and -1.94 | -2.14 and -2.17 | -0.96 and -1.53
7 | C=CCN(CCCCC)C(=O)C1N(CCOCCO)C(=O)C2C(C(=O)O)C3C=CC21O3 (stereo not given) | -1.77 and -0.751 | 0.322 (inactive) and 0.513 (inactive) | 0.0056 (inactive) and 0.398 (inactive) | 0.912 (inactive) and 1.09 (inactive) | 0.0037 and 0.198 | -0.45 (inactive) and -0.546 (inactive) | -0.0617 and -0.142 | -1.17 and -2.1 | -0.574 and -1.05 | -0.275 and -0.367 | 0.128 and 1.72 | -0.344 and -0.208 | 0.77 and 0.925 | 0.8 (inactive) and 1.24 (inactive) | -1.48 and -1.61 | -1.97 and -0.615 | -1.74 and -1.79 | -1.54 and -1.58 | -2.58 and -3.23 | -1.97 and -1.95
